Reference: PubChem BioAssay AID1159580 (chemical genetic matrix, 2015)
Among all 5,500 compounds or so, about 2,000 (36%) were called active. Not shown: some 18% with an inconclusive outcome. No stated cut-off is given here; in the data, active means normalized growth mostly below about 0.91 (no sharp cut-off); inconclusive means no clear call, values can overlap the other calls; inactive means mostly above about 0.92. The list shows a part of the results.

Test: chemical genetic growth profiling, strain panel (AID 1159580);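 further: tested at 20 µM; growth read once vehicle control cultures reached saturation at 30 °C; 1 = growth at the plate median or of vehicle wells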
Settings: growth OD

Measured: normalized growth

CC1(C)S[C@@H]2[C@H](NC(=O)C(C(=O)O)c3ccccc3)C(=O)N2[C@H]1C(=O)O (stereo partly drawn)
inactive: S. cerevisiae deletion strains, locus YJR075W, strain HOC1, stronger effect = lower value 0.987 | S. cerevisiae deletion strains, locus YKL009W, strain mrt4, stronger effect = lower value 0.971 | S. cerevisiae deletion strains, locus YKL068W, stronger effect = lower value 0.994 | S. cerevisiae deletion strains, locus YKL085W, strain MDH1 (second series), stronger effect = lower value 1 | S. cerevisiae deletion strains, locus YKL085W, strain MDH1, stronger effect = lower value 1 | S. cerevisiae deletion strains, locus YKL160W, strain elf1, stronger effect = lower value 1 | S. cerevisiae deletion strains, locus YKR001C, strain vps1, stronger effect = lower value 0.982 | S. cerevisiae deletion strains, locus YKR026C, strain gcn3, stronger effect = lower value 0.985 | S. cerevisiae deletion strains, locus YKR091W, strain srl3, stronger effect = lower value 0.975 | S. cerevisiae deletion strains, locus YLL001W, strain dnm1, stronger effect = lower value 0.932 | S. cerevisiae deletion strains, locus YLL026W, stronger effect = lower value 0.96 | S. cerevisiae deletion strains, locus YLL041C, strain sdh2, stronger effect = lower value 0.982 | S. cerevisiae deletion strains, locus YLR027C, strain aat2, stronger effect = lower value 0.976 | S. cerevisiae deletion strains, locus YLR039C, strain RIC1, stronger effect = lower value 0.989 | S. cerevisiae deletion strains, locus YLR058C, strain SHM2, stronger effect = lower value 0.989 | S. cerevisiae deletion strains, locus YLR102C, strain apc9, stronger effect = lower value 0.997 | S. cerevisiae deletion strains, locus YLR113W, strain HOG1, stronger effect = lower value 0.992 | S. cerevisiae deletion strains, locus YLR221C, strain rsa3, stronger effect = lower value 0.928 | S. cerevisiae deletion strains, locus YLR258W, strain gsy2, stronger effect = lower value 0.967 | S. cerevisiae deletion strains, locus YLR262C, strain YPT6 (second series), stronger effect = lower value 1 | S. cerevisiae deletion strains, locus YLR262C, strain YPT6, stronger effect = lower value 1 | S. cerevisiae deletion strains, locus YLR268W, strain sec22, stronger effect = lower value 0.987 | S. cerevisiae deletion strains, locus YLR320W, strain mms22, stronger effect = lower value 0.967 | S. cerevisiae deletion strains, locus YLR330W, strain CHS5, stronger effect = lower value 0.992 | S. cerevisiae deletion strains, locus YLR342W, strain FKS1 (second series), stronger effect = lower value 0.998 | S. cerevisiae deletion strains, locus YLR342W, strain FKS1, stronger effect = lower value 0.982 | S. cerevisiae deletion strains, locus YLR357W, strain rsc2, stronger effect = lower value 0.967 | S. cerevisiae deletion strains, locus YLR370C, strain arc18, stronger effect = lower value 0.926 | S. cerevisiae deletion strains, locus YLR371W, strain rom2, stronger effect = lower value 0.988 | S. cerevisiae deletion strains, locus YLR384C, strain iki3, stronger effect = lower value 0.969 | S. cerevisiae deletion strains, locus YLR418C, strain cdc73, stronger effect = lower value 0.984 | S. cerevisiae deletion strains, locus YML016C, strain PPZ1, stronger effect = lower value 0.99 | S. cerevisiae deletion strains, locus YML032C, strain rad52, stronger effect = lower value 0.981 | S. cerevisiae deletion strains, locus YML120C, strain ndi1, stronger effect = lower value 0.946 | S. cerevisiae deletion strains, locus YML124C, strain tub3, stronger effect = lower value 1 | S. cerevisiae deletion strains, locus YMR058W, strain fet3, stronger effect = lower value 0.971 | S. cerevisiae deletion strains, locus YMR078C, strain ctf18, stronger effect = lower value 0.985 | S. cerevisiae deletion strains, locus YMR125W, strain sto1, stronger effect = lower value 0.956 | S. cerevisiae deletion strains, locus YMR129W, stronger effect = lower value 1 | S. cerevisiae deletion strains, locus YMR205C, strain PFK2, stronger effect = lower value 0.98 | S. cerevisiae deletion strains, locus YMR223W, strain ubp8, stronger effect = lower value 0.987 | S. cerevisiae deletion strains, locus YMR231W, strain pep5, stronger effect = lower value 0.988 | S. cerevisiae deletion strains, locus YMR307W, strain GAS1, stronger effect = lower value 0.917 | S. cerevisiae deletion strains, locus YNL067W, strain RPL9B, stronger effect = lower value 1 | S. cerevisiae deletion strains, locus YNL071W, strain lat1, stronger effect = lower value 0.995 | S. cerevisiae deletion strains, locus YNL153C, strain GIM3, stronger effect = lower value 0.989 | S. cerevisiae deletion strains, locus YNL183C, strain NPR1, stronger effect = lower value 0.94 | S. cerevisiae deletion strains, locus YNL209W, strain ssb2, stronger effect = lower value 0.969 | S. cerevisiae deletion strains, locus YNL233W, strain BNI4, stronger effect = lower value 0.975 | S. cerevisiae deletion strains, locus YNL248C, strain rpa49, stronger effect = lower value 1.02 | S. cerevisiae deletion strains, locus YNL250W, strain rad50, stronger effect = lower value 0.975 | S. cerevisiae deletion strains, locus YNL271C, strain bni1, stronger effect = lower value 0.984 | S. cerevisiae deletion strains, locus YNL298W, strain CLA4, stronger effect = lower value 0.99 | S. cerevisiae deletion strains, locus YNL307C, strain MCK1, stronger effect = lower value 0.992 | S. cerevisiae deletion strains, locus YNL322C, strain KRE1 (second series), stronger effect = lower value 0.971 | S. cerevisiae deletion strains, locus YNL322C, strain KRE1, stronger effect = lower value 0.997 | S. cerevisiae deletion strains, locus YNR049C, strain mso1, stronger effect = lower value 0.962 | S. cerevisiae deletion strains, locus YNR052C, strain pop2, stronger effect = lower value 0.983 | S. cerevisiae deletion strains, locus YOL006C, strain TOP1, stronger effect = lower value 0.985 | S. cerevisiae deletion strains, locus YOL012C, strain htz1 1.06 | S. cerevisiae deletion strains, locus YOL147C, strain pex11, stronger effect = lower value 0.982 | S. cerevisiae deletion strains, locus YOR001W, strain rrp6, stronger effect = lower value 1 | S. cerevisiae deletion strains, locus YOR061W, strain CKA2, stronger effect = lower value 0.994 | S. cerevisiae deletion strains, locus YOR069W, strain VPS5, stronger effect = lower value 0.991 | S. cerevisiae deletion strains, locus YOR070C, strain gyp1, stronger effect = lower value 0.972 | S. cerevisiae deletion strains, locus YOR080W, strain dia2, stronger effect = lower value 0.972 | S. cerevisiae deletion strains, locus YOR083W, strain WHI5, stronger effect = lower value 0.994 | S. cerevisiae deletion strains, locus YOR106W, strain vam3, stronger effect = lower value 0.993 | S. cerevisiae deletion strains, locus YOR136W, strain idh2, stronger effect = lower value 0.98 | S. cerevisiae deletion strains, locus YOR144C, strain elg1, stronger effect = lower value 0.983 | S. cerevisiae deletion strains, locus YOR184W, strain ser1, stronger effect = lower value 0.978 | S. cerevisiae deletion strains, locus YOR231W, strain MKK1, stronger effect = lower value 1.04 | S. cerevisiae deletion strains, locus YOR265W, strain rbl2, stronger effect = lower value 0.964 | S. cerevisiae deletion strains, locus YOR270C, strain vph1, stronger effect = lower value 0.978 | S. cerevisiae deletion strains, locus YOR290C, strain snf2, stronger effect = lower value 0.961 | S. cerevisiae deletion strains, locus YOR316C, strain cot1, stronger effect = lower value 0.981 | S. cerevisiae deletion strains, locus YPL051W, strain arl3, stronger effect = lower value 0.992 | S. cerevisiae deletion strains, locus YPL078C, strain atp4, stronger effect = lower value 1.01 | S. cerevisiae deletion strains, locus YPL106C, strain sse1, stronger effect = lower value 0.937 | S. cerevisiae deletion strains, locus YPL240C, strain hsp82, stronger effect = lower value 0.971 | S. cerevisiae deletion strains, locus YPL241C, strain CIN2, stronger effect = lower value 0.997 | S. cerevisiae deletion strains, locus YPL256C, strain CLN2, stronger effect = lower value 1.03 | S. cerevisiae deletion strains, locus YPR119W, strain clb2, stronger effect = lower value 0.991 | S. cerevisiae deletion strains, locus YPR141C, strain kar3, stronger effect = lower value 0.977 | S. cerevisiae deletion strains, locus YPR163C, strain tif3, stronger effect = lower value 0.989 | S. cerevisiae deletion strains, locus YPR167C, strain met16, stronger effect = lower value 0.99 | S. cerevisiae deletion strains, strain wtn01, stronger effect = lower value 0.984 | S. cerevisiae strains, strain wild type, stronger effect = lower value 0.999
